# Source: PubChem BioAssay (National Center for Advancing Translational Sciences (NCATS))
# uPA generation: qHTS for Inhibitors of Cell Surface uPA Generation | cell surface uPA generation assay, qHTS | Potency, µM (doses to about 38.3 µM), inactives show top-dose activity change, negative = inhibition, hits mostly inhibitors | 0.31% of 330,000 active | AID 540303, 2011; active = well fitted inhibition curve with a large enough effect; inconclusive = small, poorly fitted or top-dose-only effect; inactive = no such curve, though single readings can be large or run the other way; tested in mouse RAW 264.7 cells; also: potency is read from the fitted curve at half-maximal effect; nearly all actives have a fitted effect of over 55% in size
# HT1080 IDH1KD tx: qHTS for induction of synthetic lethality in tumor cells producing 2HG: qHTS for the HT-1080-IDH1KD cell line; HT-1080 IDH1 knockdown viability, ATP luminescence, 48 h; Potency, µM (highest dose often 46.1 µM), for inactives: top-dose activity, negative = toxicity, hits mostly cytotoxic; 2% of 360,000 active; AID 686971, 2013;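 also: potency is read from the fitted curve at half-maximal effect; 0% = DMSO wells and -100% = cell-free medium wells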
#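 Using the IDH1-knockdown HT-1080 line run in the same batch and compound series as the NT line, viability after 48 h at 37 °C was determined by CellTiter-Glo luminescence and expressed as % activity.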
# IL-1B inflam inh: qHTS for Inhibitors of Inflammasome Signaling: IL-1-beta AlphaLISA Primary Screen | THP-1 LPS/ATP IL-1B secretion, AlphaLISA, 16 h; hits give low values | activity change, % at 57.5 µM | 4.7% of 360,000 active; in the data active = activity change below about -50%; inconclusive = mostly about -30% to -49%
#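 Secreted IL-1B measured by AlphaLISA bead assay after 16 h compound exposure of THP-1 cells; compounds (final up to 57.5 uM) added 1 h before LPS (250 ng/mL) and ATP (1.25 mM) stimulation; lower signal means less secretion.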
# HT1080-NT tox: qHTS for induction of synthetic lethality in tumor cells producing 2HG: qHTS for the HT-1080-NT fibrosarcoma cell line | 1.6% of 360,000 active | HT-1080-NT fibrosarcoma viability, CellTiter-Glo ATP luminescence, 48 h | Potency, µM (titrated, usually from 46.1 µM), inactives show at the top dose activity, negative = less viability, usual class: cytotoxic;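 also: NT is the 2HG producing partner of a matched IDH1 knockdown line; potency is read from the fitted curve at half-maximal effect; 0% = DMSO-treated cells and -100% = media-only wells without cells; nearly all actives have a fitted effect of over 55% in size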
#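 Toxicity toward the 2HG-producing NT line was scored as %Activity, normalised to DMSO and no-cell wells, from CellTiter-Glo luminescence after 48 hours' treatment.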
# TDP1 cell CPT: qHTS for Inhibitors of human tyrosyl-DNA phosphodiesterase 1 (TDP1): qHTS in cells in presence of CPT | Potency, µM (doses to about 46.2 µM), without a hit: at the highest dose activity change, negative = growth inhibition, hits mostly inhibitors | chicken DT40 Tdp1-/-;hTDP1 cells + 20 nM CPT, ATP luminescence, 48 h | 12% of 420,000 active; also: potency is read from the fitted curve at half-maximal effect; nearly all actives have a fitted effect of over 55% in size
#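 Chicken DT40 Tdp1-/- cells stably complemented with human TDP1 were seeded at 400 cells/well in medium containing 20 nM camptothecin, exposed to pin-transferred compounds, and grown at 37 °C for at least 48 hr. Viability was read as ATP luminescence.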
# DT40 TDP1 no CPT: qHTS for Inhibitors of human tyrosyl-DNA phosphodiesterase 1 (TDP1): qHTS in cells in absence of CPT; AID 686978, 2013; 15% of 420,000 active; DT40 Tdp1-/- hTDP1 cells, no CPT, ATP luminescence, 48 h; Potency, µM (series often up to 46.2 µM), for inactives: at the highest dose activity change, negative = growth inhibition, usual class: inhibitors; also: potency is read from the fitted curve at half-maximal effect; nearly all actives have a fitted effect of over 55% in size
#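 Chicken DT40 Tdp1-/- cells complemented with human TDP1, screened without camptothecin (DMSO vehicle only), 400 cells/well. Compounds pin-transferred, cells incubated at 37 °C for at least 48 hr. Growth read as ATP-dependent luminescence (CellTiter-Glo, 30 min at RT).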
# * = called active by the depositor; ? = inconclusive; · = no result given. Shown are actives, neighbours in structure and some others; about 19% of the full set was active somewhere. Unless noted, calls follow the shape of the dose curve; as a rule, active = well fitted curve in the direction sought with a large enough effect; inconclusive = small, poorly fitted or top-dose-only effect, or another doubt; inactive = no such curve, though single readings can be large; an effect the other way counts as inactive or inconclusive. Unless noted, % is scaled to controls: 0 for no effect and ±100 for the full control effect.
SMILES,uPA generation,HT1080 IDH1KD tx,IL-1B inflam inh,HT1080-NT tox,TDP1 cell CPT,DT40 TDP1 no CPT
c1nc(NCc2ccc3c(c2)OCO3)c2[nH]cnc2n1,·,-9.5%,·,3.7%,?,?
CN1CCN(S(=O)(=O)c2ccc(NC(=O)c3ccccc3Cl)cc2)CC1,0.1%,-0.4%,2.3,-4.0%,11.9%,-1.1%
Cc1cc2ccccc2n1CCNC(=O)c1cccc(Cl)c1,·,·,·,·,14.6µM*,7.31µM*
CC(C)(C)OC(=O)n1cccc1/C=C1\c2ccccc2C(=O)N1c1ccccc1,-6.7%,5.7%,-1.9,-0.3%,20.6µM*,?
Cl/C(=C\n1cncn1)c1ccc(Cl)cc1Cl,·,·,·,·,-26.5%,?
C=CCNC(=S)N/N=C/c1cn(C)c2ccccc12,0.1%,-9.3%,12.9,8.0%,?,?
COc1ccc(Nc2nc(N3CCN(S(=O)(=O)N(C)C)CC3)nc3ccccc23)cc1,-20.4%,-8.8%,-8.2,-4.1%,11.6µM*,8.2µM*
O=S1(=O)CC(N2CCN(Cc3ccccc3F)CC2)CN1Cc1cn(Cc2ccc(Cl)cc2)nn1 (configuration not stated),·,-10.8%,-1.5,-2.0%,18.4µM*,13µM*
O=C(/C=C/c1ccco1)Nc1cccnc1,-6.6%,21.2%,-15.3,23.8%,5.3%,10.8%
CNC(=O)c1ccsc1NC(=O)c1ccc2c(c1)CCCC2,?,-8.5%,-55.2*,-17.9%,?,?
Cc1ccc(CNC(=O)c2ccc(CSCc3ccc(Cl)cc3)o2)cc1,·,·,·,·,?,16.4µM*
O=C(C(=Cc1ccccc1)CN1CCCCC1)c1ccccc1,-5.8%,4.61µM*,-104.4*,?,0.731µM*,1.46µM*
Cc1noc(C)c1NC(=O)N(C)C[C@H]1Oc2c(NC(=O)Nc3ccc(C(F)(F)F)cc3)cccc2C(=O)N([C@H](C)CO)C[C@@H]1C,4.3%,-3.1%,0.0,0.3%,-2.1%,?
Cn1c(=O)c2c(nc(NCCNC(=O)c3ccco3)n2Cc2ccccc2)n(C)c1=O,-7.1%,-17.4%,0.0,-15.8%,?,?
CCC(=O)Nc1ccc(NC(=S)NC(=O)/C=C/c2ccccc2)cc1,-9.6%,-13.1%,?,-22.9%,?,7.31µM*
COc1ccc(C(=O)C2CCCN(Cc3cccc4c3OCO4)C2)cc1OC (configuration not stated),-0.8%,-23.8%,-7.2,?,?,9.2µM*
C/C(CC(=O)NC1CCCCC1)=N\NC(=O)c1ccc(Br)cc1,8.0%,-7.8%,15.3,-18.7%,2.8%,-2.3%
O=C(Nc1cccc(F)c1)c1ccc(-c2ccccc2Cl)o1,-6.9%,0.0%,-28.6,4.5%,?,16.4µM*
CC1(c2ccc3ccccc3c2)NC(=O)N(CC(=O)N2CCCC(C(F)(F)F)C2)C1=O (configuration not stated),-23.4%,-15.6%,1.9,-11.4%,-28.0%,-6.5%
Cc1ccc(C)c(NC(=O)c2cnc3sc(N4CCOCC4)nn3c2=O)c1,·,·,·,·,-7.2%,-13.4%
COc1cccc(NS(=O)(=O)c2ccc3[nH]cc(C(=O)N(C)C4CCCCC4)c(=O)c3c2)c1,·,·,·,·,-24.3%,?
Cc1ccccc1-c1noc(-c2cccnc2N2CCN(c3ccccc3)CC2)n1,·,·,·,·,-12.2%,?
